In the OligoGym collection:

target: SCGB3A1; assay: pooled miR-30 sensor sort-seq; sequence = guide strand; details: shRNA
Also: reference of the scale not given here.

**Q.** With CAGCTCAGCCACACACTTCTGG as the sequence, how does the sensor-assay potency score (higher = more potent) read?
**A.** -1.81

**Q.** CTCAGCAGGAGCTTCAGCGGGT was tested. Which sensor-assay potency score (higher = more potent) did it give?
**A.** -1.59

**Q.** How did the sensor-assay potency score (higher = more potent) turn out when TATGAGGTGGTTCACGGGGATG was run?
**A.** -2.01

**Q.** For TCTATGAGGTGGTTCACGGGGA, which sensor-assay potency score (higher = more potent) is on record?
**A.** -0.221

**Q.** With ACTAAGAAAGCAGCAGCGGAGC as the sequence, how does the sensor-assay potency score (higher = more potent) read?
**A.** -1.78

**Q.** AGCTCAGCCACACACTTCTGGG was tested. Which sensor-assay potency score (higher = more potent) did it give?
**A.** -1.63

**Q.** How did the sensor-assay potency score (higher = more potent) turn out when AAAGCAGCAGCGGAGCTGCAGG was run?
**A.** -1.3

**Q.** Which sensor-assay potency score (higher = more potent) does the source give for TCCAGCGCAGCGACAGGCTGGG here?
**A.** -1.47

**Q.** Which sensor-assay potency score (higher = more potent) does the source give for TAAGAAAGCAGCAGCGGAGCTG here?
**A.** -0.766

**Q.** For AAGAAAGCAGCAGCGGAGCTGC, which sensor-assay potency score (higher = more potent) is on record?
**A.** -0.859

**Q.** With TTCACGGGGATGCCCAGGCTGC as the sequence, how does the sensor-assay potency score (higher = more potent) read?
**A.** -1.89

**Q.** TCAGCCACACACTTCTGGGAGC was tested. Which sensor-assay potency score (higher = more potent) did it give?
**A.** -1.19

target: SCN10A; assay: as above; details: shRNA

**Q.** With TTAACCAAAATAGTGACCGTAA as the sequence, how does the sensor-assay potency score (higher = more potent) read?
**A.** 0.123

**Q.** TATTCCAGAATCTTCGCTGTGA was tested. Which sensor-assay potency score (higher = more potent) did it give?
**A.** 0.727

**Q.** TAATGCTCTAAGAACTCTGAAT was tested. Which sensor-assay potency score (higher = more potent) did it give?
**A.** -0.877

**Q.** With TTAGACAAAATCCTCTTGCCAG as the sequence, how does the sensor-assay potency score (higher = more potent) read?
**A.** -0.449

**Q.** TAGTGCTGCTAGCACCTCCTGC was tested. Which sensor-assay potency score (higher = more potent) did it give?
**A.** -0.978

**Q.** With TTGACTTTCACATTGACCCAGA as the sequence, how does the sensor-assay potency score (higher = more potent) read?
**A.** 0.154

**Q.** For TATGATACTGACAACACTCATT, which sensor-assay potency score (higher = more potent) is on record?
**A.** -0.905

**Q.** TTGTCCTGCATCGAATGCCGAG was tested. Which sensor-assay potency score (higher = more potent) did it give?
**A.** -1.18

**Q.** How did the sensor-assay potency score (higher = more potent) turn out when TTGCTTCTCTATCTCCACCAGT was run?
**A.** -0.403

**Q.** How did the sensor-assay potency score (higher = more potent) turn out when TTGAGCTTCACCCACATGGGGC was run?
**A.** -0.622

**Q.** How did the sensor-assay potency score (higher = more potent) turn out when TTGGTCATCAGTCTCCACCATC was run?
**A.** -1.09

**Q.** For TTCAGCACCATAAATGTCCGGT, which sensor-assay potency score (higher = more potent) is on record?
**A.** 0.128

target: SCN2B; assay: as above; details: shRNA

**Q.** Which sensor-assay potency score (higher = more potent) does the source give for TAAACTGGAAATAACTGTGAAG here?
**A.** -0.894

**Q.** Which sensor-assay potency score (higher = more potent) does the source give for TTGTGGTTCACTGTGTAGCAGG here?
**A.** -0.841

**Q.** Which sensor-assay potency score (higher = more potent) does the source give for TTTTTTTCTCCTCACACACTTG here?
**A.** -1.04

**Q.** How did the sensor-assay potency score (higher = more potent) turn out when TTCCCTGAGAACTCCACGCGGT was run?
**A.** -0.473

**Q.** TATAGCACACACAACCAAGAAA was tested. Which sensor-assay potency score (higher = more potent) did it give?
**A.** -1.12

**Q.** For TATATCTATACCTAGAGAGAGA, which sensor-assay potency score (higher = more potent) is on record?
**A.** -1.18

**Q.** How did the sensor-assay potency score (higher = more potent) turn out when TTGCAAAAGAAACTCAGTCTGC was run?
**A.** -0.173

**Q.** TTGATTGGCAGTTAGGTACTGA was tested. Which sensor-assay potency score (higher = more potent) did it give?
**A.** 0.514

**Q.** TTGCACTCCTGGTAAGTCCAGT was tested. Which sensor-assay potency score (higher = more potent) did it give?
**A.** 0.119

**Q.** Which sensor-assay potency score (higher = more potent) does the source give for ATTGTCTGTCTGCTTAACCTGA here?
**A.** -0.931

**Q.** For TTGTCTGTCTGCTTAACCTGAC, which sensor-assay potency score (higher = more potent) is on record?
**A.** -0.0966

**Q.** With TTAATTAGGAGGAAGAGACAGA as the sequence, how does the sensor-assay potency score (higher = more potent) read?
**A.** -0.125

target: SCN4A; assay: as above; details: shRNA

**Q.** Which sensor-assay potency score (higher = more potent) does the source give for TTTGAACTTCTCAAGCATCTGC here?
**A.** 1.21

**Q.** For TTGTAGTCAGCTGTGCTGCAGA, which sensor-assay potency score (higher = more potent) is on record?
**A.** -0.246

**Q.** How did the sensor-assay potency score (higher = more potent) turn out when TTGATGCAGTAGTAGAACTTGC was run?
**A.** -0.382
